Assay results taken from the supplement of paper PMC10849652.
About 8,800 targets were measured; listed, in parts, are those with a hit and a random draw of the rest. About 0.5% of all pairs of compound and target were hits.

Assays:
Experiment in all cases: log2 fold change, soluble protein after heating vs DMSO (PISA); higher = thermal stabilisation; K562 lysate, 10 uM; active = over 0.2 and 3.5 SD of the protein, either way, in both replicates (recomputed)
[1] = compound: CN1CC[C@H](c2c(O)cc(O)c3c(=O)cc(-c4ccccc4Cl)oc23)[C@H](O)C1 [alvocidib]
Summary of the method: (§1)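 Dounce homogenisation of K562 pellets in PBS pH 7.4 with 1 mM MgCl2 produced a crude extract, used at 1 mg/mL protein. Exposure to 10 μM compound lasted 30 min, and aliquots were then heated for 3 min across 48°C-58°C, pooled and brought to 0.5% NP-40 at 4°C. The supernatant after 21,000xg for 90 min was quantified by TMTpro 16plex LC-MS/MS with channel sums equalised. Duplicate values are given as log-two fold change in thermal stability relative to solvent controls.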

[2] = compound: CN1CCc2c(c3ccccc3n2Cc2ccc(C(=O)NO)cc2)C1 [Tubastatin A]
Summary of the method: as §1

[3] = compound: CNC(=O)C1=CC=CC=C1NC2=NC(=NC=C2Cl)NC3=C(C=C(C=C3)N4CCOCC4)OC
Summary of the method: as §1

[4] = compound: CNC(=O)c1ccc(Nc2ncc(C(F)(F)F)c(NCc3nccnc3N(C)S(C)(=O)=O)n2)cc1 [defactinib]
Summary of the method: as §1

[5] = compound: CNc1nc(-c2ccc3c(N)n[nH]c3c2)cc(N2C[C@@H](C(=O)NC3CCCCC3)CC[C@H]2C)n1
Summary of the method: as §1

[6] = compound: COC(=O)N[C@@H](C)CNc1nccc(-c2cn(C(C)C)nc2-c2cc(Cl)cc(NS(C)(=O)=O)c2F)n1 [encorafenib]
Summary of the method: as §1

[7] = compound: COC(=O)[C@H](CCSC)NC(=O)C1=C(C=C(C=C1)NC[C@H](CS)N)C2=CC=CC=C2
Summary of the method: as §1

[8] = compound: COc1cc(Nc2ncc3c(n2)-c2ccc(Cl)cc2C(c2c(F)cccc2OC)=NC3)ccc1C(=O)O [alisertib]
Summary of the method: as §1

[9] = compound: COc1cc2nc(-c3cc(F)ccc3O)nc(N[C@@H]3CNC[C@H]3C(C)(C)O)c2cc1OC
Summary of the method: as §1

[10] = compound: COc1cc2ncnc(Nc3ccc(F)c(Cl)c3)c2cc1OCCCN1CCOCC1 [gefitinib]
Summary of the method: as §1

Measured: log2 fold change

TLE3 isoform 4 (UniProt Q04726)
Sequence of UniProt Q04726 (Q04726 whole entry, looked up): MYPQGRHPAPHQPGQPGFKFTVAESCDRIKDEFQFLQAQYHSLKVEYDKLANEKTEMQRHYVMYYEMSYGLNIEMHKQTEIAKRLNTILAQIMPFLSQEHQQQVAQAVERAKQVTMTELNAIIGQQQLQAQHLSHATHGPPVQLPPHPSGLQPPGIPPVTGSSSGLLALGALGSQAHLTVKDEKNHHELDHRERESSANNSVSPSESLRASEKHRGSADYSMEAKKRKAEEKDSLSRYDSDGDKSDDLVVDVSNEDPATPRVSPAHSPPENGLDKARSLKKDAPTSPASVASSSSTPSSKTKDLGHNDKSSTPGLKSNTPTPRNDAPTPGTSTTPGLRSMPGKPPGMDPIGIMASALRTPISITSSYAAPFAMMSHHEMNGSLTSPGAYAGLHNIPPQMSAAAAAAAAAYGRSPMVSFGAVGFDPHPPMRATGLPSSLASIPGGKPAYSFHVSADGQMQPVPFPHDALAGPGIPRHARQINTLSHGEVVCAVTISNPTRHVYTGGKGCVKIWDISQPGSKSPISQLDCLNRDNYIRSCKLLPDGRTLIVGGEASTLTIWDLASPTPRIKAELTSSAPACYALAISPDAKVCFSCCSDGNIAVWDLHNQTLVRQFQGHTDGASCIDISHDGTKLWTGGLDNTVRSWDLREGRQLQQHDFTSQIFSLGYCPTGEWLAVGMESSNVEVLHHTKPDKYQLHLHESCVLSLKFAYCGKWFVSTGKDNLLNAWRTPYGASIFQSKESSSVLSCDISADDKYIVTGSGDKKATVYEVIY
inactive: [1] 0.023 | [2] 0.002 | [3] -0.013 | [4] 0.004 | [5] 0.024 | [6] 0.014 | [7] -0.019 | [8] -0.016 | [9] 0.002 | [10] -0.037

TLK2 isoform 3 (UniProt Q86UE8)
inactive: [1] 0.007

TTC38 (UniProt Q5R3I4)
inactive: [1] 0.121 | [2] -0.013 | [3] 0.004 | [4] 0.001 | [5] 0.034 | [6] -0.045 | [7] 0.013 | [8] -0.046 | [9] -0.018 | [10] -0.069

TBL2 (UniProt Q9Y4P3)
inactive: [1] 0.018 | [2] -0.007 | [3] 0.023 | [4] 0.039 | [5] -0.003 | [6] 0.057 | [7] -0.036 | [8] 0.008 | [9] 0.055 | [10] -0.018

TRIM33 (UniProt H0Y612)
inactive: [1] -0.081 | [2] -0.034 | [3] 0.119 | [4] -0.007 | [5] 0.075 | [6] 0.014 | [7] 0.122 | [8] -0.006 | [9] 0.09 | [10] -0.102

TTC5 (UniProt Q8N0Z6)
Sequence of UniProt Q8N0Z6 (Q8N0Z6 whole entry, looked up): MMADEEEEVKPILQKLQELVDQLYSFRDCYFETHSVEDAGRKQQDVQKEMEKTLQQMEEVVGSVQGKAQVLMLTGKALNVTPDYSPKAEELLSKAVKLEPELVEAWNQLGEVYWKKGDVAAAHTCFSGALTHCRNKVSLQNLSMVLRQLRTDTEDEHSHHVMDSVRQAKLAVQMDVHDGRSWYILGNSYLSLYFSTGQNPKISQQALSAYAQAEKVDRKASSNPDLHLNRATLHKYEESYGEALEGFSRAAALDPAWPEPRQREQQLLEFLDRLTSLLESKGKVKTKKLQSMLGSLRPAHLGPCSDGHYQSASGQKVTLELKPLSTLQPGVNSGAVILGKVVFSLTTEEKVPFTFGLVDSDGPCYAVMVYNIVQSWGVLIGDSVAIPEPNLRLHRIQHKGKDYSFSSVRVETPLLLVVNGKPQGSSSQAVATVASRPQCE
inactive: [1] -0.006 | [2] -0.092 | [3] -0.017 | [4] -0.017 | [5] -0.02 | [6] -0.021 | [7] 0.057 | [8] -0.036 | [9] -0.01 | [10] 0.091

TJP1 (UniProt H0Y3R8)
inactive: [1] 0.079

TTK (UniProt P33981)
active: [3] 0.616 | [4] 0.434
inactive: [1] -0.004 | [2] -0.141 | [5] 0.101 | [6] 0.004 | [7] -0.02 | [8] 0.078 | [9] 0.103 | [10] -0.102

TRA2A (UniProt Q13595)
inactive: [1] -0.007 | [2] -0.079 | [3] -0.033 | [4] 0.171 | [5] 0.031 | [6] -0.017 | [7] 0.068 | [8] -0.188 | [9] 0.017 | [10] 0.118

THEMIS2 (UniProt Q5TEJ8)
Sequence of UniProt Q5TEJ8 (Q5TEJ8 whole entry, looked up): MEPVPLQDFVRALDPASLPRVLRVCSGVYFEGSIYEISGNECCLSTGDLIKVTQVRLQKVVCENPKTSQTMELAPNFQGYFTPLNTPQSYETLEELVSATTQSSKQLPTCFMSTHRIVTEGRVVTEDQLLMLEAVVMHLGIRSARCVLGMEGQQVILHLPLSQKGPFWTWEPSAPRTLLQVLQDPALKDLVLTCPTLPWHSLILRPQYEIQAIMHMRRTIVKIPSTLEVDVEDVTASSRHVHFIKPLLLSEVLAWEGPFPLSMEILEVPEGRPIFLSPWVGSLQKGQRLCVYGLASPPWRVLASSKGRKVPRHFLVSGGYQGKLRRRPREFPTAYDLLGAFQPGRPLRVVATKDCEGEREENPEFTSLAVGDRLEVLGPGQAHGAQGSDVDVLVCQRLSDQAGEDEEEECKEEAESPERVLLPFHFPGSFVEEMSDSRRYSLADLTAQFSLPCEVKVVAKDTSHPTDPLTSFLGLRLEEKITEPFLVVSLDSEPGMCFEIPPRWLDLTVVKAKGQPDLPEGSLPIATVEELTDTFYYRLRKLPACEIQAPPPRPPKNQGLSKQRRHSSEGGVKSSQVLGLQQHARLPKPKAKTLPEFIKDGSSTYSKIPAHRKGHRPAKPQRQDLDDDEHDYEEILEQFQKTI
inactive: [1] -0.036 | [2] -0.069 | [3] 0.024 | [4] 0.028 | [5] 0 | [6] -0.027 | [7] 0.023 | [8] 0.052 | [9] -0.159 | [10] 0.025

TRADD (UniProt Q15628)
Sequence of UniProt Q15628 (Q15628 whole entry, looked up): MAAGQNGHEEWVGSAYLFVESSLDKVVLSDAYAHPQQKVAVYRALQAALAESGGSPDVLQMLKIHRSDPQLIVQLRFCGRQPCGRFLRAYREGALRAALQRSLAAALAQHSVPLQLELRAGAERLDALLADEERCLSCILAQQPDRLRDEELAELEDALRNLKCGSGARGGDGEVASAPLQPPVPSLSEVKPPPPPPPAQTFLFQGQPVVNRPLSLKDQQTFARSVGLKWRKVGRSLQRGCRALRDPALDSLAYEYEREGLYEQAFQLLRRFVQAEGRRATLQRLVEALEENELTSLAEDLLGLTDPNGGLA
inactive: [1] -0.029 | [2] -0.066 | [3] 0.021 | [4] -0.092 | [5] 0.021 | [6] -0.012 | [7] -0.241 | [8] 0.009 | [9] 0.004 | [10] -0.03

TTL (UniProt Q8NG68)
Sequence of UniProt Q8NG68 (Q8NG68 whole entry, looked up): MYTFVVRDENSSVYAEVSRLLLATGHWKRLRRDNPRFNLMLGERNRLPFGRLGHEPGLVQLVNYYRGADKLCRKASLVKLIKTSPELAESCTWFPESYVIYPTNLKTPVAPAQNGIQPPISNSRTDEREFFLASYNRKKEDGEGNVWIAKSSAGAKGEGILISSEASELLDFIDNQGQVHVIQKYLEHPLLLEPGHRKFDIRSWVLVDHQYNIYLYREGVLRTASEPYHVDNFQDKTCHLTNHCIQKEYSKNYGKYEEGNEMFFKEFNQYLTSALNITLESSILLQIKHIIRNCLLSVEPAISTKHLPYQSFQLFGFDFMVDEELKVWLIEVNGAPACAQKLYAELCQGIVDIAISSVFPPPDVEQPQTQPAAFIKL
inactive: [1] 0.112 | [2] -0.143 | [3] 0.015 | [4] -0.065 | [5] 0.001 | [6] 0.079 | [7] 0.144 | [8] -0.027 | [9] 0.019 | [10] 0.112

TIAL1 isoform 2 (UniProt Q01085)
inactive: [1] -0.005 | [2] 0.05 | [3] -0.015 | [4] 0.006 | [5] -0.005 | [6] 0.009 | [7] -0.053 | [8] 0.027 | [9] 0.013 | [10] 0.041

UBAP2L isoform 5 (UniProt Q14157)
inactive: [1] 0.019 | [2] 0.008 | [3] 0.007 | [4] 0.016 | [5] 0.038 | [6] 0.041 | [7] -0.002 | [8] 0.027 | [9] 0.022 | [10] -0.031

TESC (UniProt Q96BS2)
inactive: [1] -0.037 | [2] 0.022 | [3] -0.008 | [4] -0.007 | [5] -0.034 | [6] 0.033 | [7] -0.037 | [8] -0.053 | [9] -0.058 | [10] 0.091

TDRD3 isoform 3 (UniProt Q9H7E2)
inactive: [1] 0.043 | [2] -0.08 | [3] 0.025 | [4] 0.033 | [5] 0.097 | [6] -0.006 | [7] -0.029 | [8] -0.084 | [9] -0.042 | [10] 0.297

UBL4A (UniProt P11441)
inactive: [1] 0.016 | [2] -0.039 | [3] -0.015 | [4] 0.006 | [5] -0.008 | [6] 0.046 | [7] -0.043 | [8] 0.018 | [9] -0.059 | [10] -0.033

TMEM87A (UniProt Q8NBN3)
Sequence of UniProt Q8NBN3 (Q8NBN3 whole entry, looked up): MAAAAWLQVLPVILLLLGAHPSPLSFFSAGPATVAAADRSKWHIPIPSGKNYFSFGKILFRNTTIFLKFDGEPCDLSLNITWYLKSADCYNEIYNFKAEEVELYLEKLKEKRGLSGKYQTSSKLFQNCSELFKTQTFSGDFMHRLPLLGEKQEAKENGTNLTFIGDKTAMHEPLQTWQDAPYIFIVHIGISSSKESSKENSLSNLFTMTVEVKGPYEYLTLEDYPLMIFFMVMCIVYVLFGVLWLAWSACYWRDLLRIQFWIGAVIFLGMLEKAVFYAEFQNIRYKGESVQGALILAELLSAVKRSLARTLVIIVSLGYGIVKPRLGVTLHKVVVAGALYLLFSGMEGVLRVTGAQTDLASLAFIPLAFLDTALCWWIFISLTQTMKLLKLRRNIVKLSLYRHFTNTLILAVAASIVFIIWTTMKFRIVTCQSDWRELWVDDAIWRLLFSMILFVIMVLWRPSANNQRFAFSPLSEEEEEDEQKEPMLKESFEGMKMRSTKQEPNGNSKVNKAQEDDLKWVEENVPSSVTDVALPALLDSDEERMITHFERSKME
inactive: [1] -0.076 | [2] -0.013 | [3] -0.012 | [4] -0.006 | [5] -0.017 | [6] 0.022 | [7] -0.045 | [8] -0.02 | [9] 0.015 | [10] 0.022

TEX30 (UniProt Q5JUR7)
Sequence of UniProt Q5JUR7 (Q5JUR7 whole entry, looked up): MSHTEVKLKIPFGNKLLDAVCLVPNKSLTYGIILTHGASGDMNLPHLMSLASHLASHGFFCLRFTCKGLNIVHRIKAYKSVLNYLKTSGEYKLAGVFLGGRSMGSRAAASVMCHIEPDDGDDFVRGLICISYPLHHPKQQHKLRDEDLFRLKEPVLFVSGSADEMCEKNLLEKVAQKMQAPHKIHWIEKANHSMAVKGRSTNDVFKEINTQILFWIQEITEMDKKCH
inactive: [1] -0.021 | [2] -0.066 | [3] 0.066 | [4] -0.097 | [5] 0.07 | [6] 0.047 | [7] 0.007 | [8] 0.101 | [9] 0.041 | [10] 0.058

TBC1D2B (UniProt Q9UPU7)
Sequence of UniProt Q9UPU7 (Q9UPU7 whole entry, looked up): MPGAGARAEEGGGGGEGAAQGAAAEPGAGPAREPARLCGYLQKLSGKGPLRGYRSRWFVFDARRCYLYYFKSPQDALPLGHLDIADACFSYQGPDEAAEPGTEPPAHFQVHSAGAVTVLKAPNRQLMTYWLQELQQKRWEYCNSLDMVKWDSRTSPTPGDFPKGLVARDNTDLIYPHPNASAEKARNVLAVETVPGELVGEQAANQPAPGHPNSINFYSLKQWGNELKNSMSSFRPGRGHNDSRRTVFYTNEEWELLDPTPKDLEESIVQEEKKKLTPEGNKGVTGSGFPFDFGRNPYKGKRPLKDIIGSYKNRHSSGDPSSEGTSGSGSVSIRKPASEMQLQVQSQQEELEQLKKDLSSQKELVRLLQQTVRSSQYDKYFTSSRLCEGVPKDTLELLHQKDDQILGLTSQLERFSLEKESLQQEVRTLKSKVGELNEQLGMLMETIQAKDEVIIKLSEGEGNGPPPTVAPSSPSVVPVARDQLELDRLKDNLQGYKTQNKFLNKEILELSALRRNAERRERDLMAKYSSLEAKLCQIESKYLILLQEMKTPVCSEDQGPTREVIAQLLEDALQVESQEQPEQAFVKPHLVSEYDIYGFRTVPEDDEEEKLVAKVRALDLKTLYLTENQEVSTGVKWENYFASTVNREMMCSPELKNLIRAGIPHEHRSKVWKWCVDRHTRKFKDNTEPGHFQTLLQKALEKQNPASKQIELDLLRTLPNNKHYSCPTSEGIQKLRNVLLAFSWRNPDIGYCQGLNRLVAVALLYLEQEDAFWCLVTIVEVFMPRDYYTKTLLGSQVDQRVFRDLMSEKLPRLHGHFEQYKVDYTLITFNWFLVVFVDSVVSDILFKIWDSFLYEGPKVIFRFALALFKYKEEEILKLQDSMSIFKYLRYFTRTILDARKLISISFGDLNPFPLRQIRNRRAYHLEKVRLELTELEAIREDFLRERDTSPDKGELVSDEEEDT
inactive: [1] -0.023 | [2] -0.157 | [3] 0.038 | [4] 0.04 | [5] -0.047 | [6] 0.03 | [7] 0.063 | [8] 0.011 | [9] 0.103 | [10] -0.001

TYMS (UniProt P04818)
inactive: [1] 0.015 | [2] -0.023 | [3] 0.017 | [4] 0.002 | [5] -0.018 | [6] 0.013 | [7] -0.006 | [8] 0.021 | [9] 0.006 | [10] -0.024

TOX4 (UniProt O94842)
Sequence of UniProt O94842 (O94842 whole entry, looked up): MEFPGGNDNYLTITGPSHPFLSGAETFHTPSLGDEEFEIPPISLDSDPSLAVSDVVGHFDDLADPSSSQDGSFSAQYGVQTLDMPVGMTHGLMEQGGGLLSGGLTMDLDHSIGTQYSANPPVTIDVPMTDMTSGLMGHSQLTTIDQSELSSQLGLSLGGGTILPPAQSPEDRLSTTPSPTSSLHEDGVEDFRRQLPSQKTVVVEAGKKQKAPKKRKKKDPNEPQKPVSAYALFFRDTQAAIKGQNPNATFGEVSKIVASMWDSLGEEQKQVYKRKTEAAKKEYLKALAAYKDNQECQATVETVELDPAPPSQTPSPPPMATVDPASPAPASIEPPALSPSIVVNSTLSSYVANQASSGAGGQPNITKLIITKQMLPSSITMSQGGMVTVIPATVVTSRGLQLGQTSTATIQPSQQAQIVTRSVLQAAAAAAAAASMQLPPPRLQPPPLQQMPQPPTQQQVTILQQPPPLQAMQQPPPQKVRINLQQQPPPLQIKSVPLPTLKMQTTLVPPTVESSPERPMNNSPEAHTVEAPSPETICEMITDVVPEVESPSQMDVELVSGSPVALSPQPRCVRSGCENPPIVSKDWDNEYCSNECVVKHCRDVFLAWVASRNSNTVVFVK
inactive: [1] -0.16 | [2] -0.006 | [3] 0.027 | [4] 0.025 | [5] -0.022 | [6] -0.011 | [7] -0.082 | [8] 0.028 | [9] -0.013 | [10] -0.016

TIMELESS (UniProt Q9UNS1)
inactive: [1] -0.017 | [2] -0.149 | [3] 0.031 | [4] 0 | [5] -0.039 | [6] 0.039 | [7] 0.105 | [8] -0.011 | [9] 0.049 | [10] 0.017

TRAPPC6A isoform 2 (UniProt O75865)
inactive: [1] 0.059 | [2] -0.006 | [3] 0.011 | [4] -0.026 | [5] -0.017 | [6] -0.142 | [7] -0.027 | [8] -0.052 | [9] 0 | [10] -0.043

UBE3B (UniProt Q7Z3V4)
inactive: [1] -0.07 | [2] -0.134 | [3] 0.136 | [4] 0.028 | [5] 0.008 | [6] 0.102 | [7] -0.047 | [8] 0 | [9] 0.006 | [10] 0.044

TUBA4A (UniProt C9JQ00)
inactive: [1] 0.074

TLK1 isoform 2 (UniProt Q9UKI8)
inactive: [1] -0.05 | [2] -0.092 | [3] 0.046 | [4] 0.16 | [5] 0.023 | [6] -0.045 | [7] -0.14 | [8] -0.028 | [9] 0.05 | [10] 0.01

TTLL12 (UniProt Q14166)
inactive: [1] 0.039 | [2] -0.212 | [3] -0.003 | [4] 0.018 | [5] -0.03 | [6] -0.009 | [7] 0.032 | [8] 0 | [9] 0.003 | [10] 0.039

TPX2 (UniProt Q9ULW0)
active: [7] -0.215
inactive: [1] -0.002 | [2] -0.129 | [3] 0.014 | [4] 0.01 | [5] 0.045 | [6] 0.041 | [8] 0.043 | [9] -0.027 | [10] 0.012

TERF2IP (UniProt Q9NYB0)
inactive: [1] 0.087 | [2] 0.014 | [3] 0.009 | [4] -0.008 | [5] 0.019 | [6] 0 | [7] -0.038 | [8] -0.015 | [9] 0.011 | [10] -0.003

TPM1 isoform 4 (UniProt P09493)
inactive: [1] 0.017 | [2] 0.073 | [3] -0.013 | [4] -0.031 | [5] -0.12 | [6] 0.02 | [7] -0.088 | [8] 0.035 | [9] -0.012 | [10] 0.008

TFIP11 (UniProt Q9UBB9)
inactive: [1] -0.013 | [2] -0.135 | [3] 0.024 | [4] 0.061 | [5] -0.023 | [6] 0.042 | [8] 0.062 | [9] 0.013 | [10] -0.041
active: [7] 0.381
